Screening results deposited in PubChem BioAssay by National Center for Advancing Translational Sciences (NCATS).
In the library only some 3% were active in any assay of this set; here they are far more common.
LDHA block: qHTS assay for inhibitors of human lactate dehydrogenase | 480,000 tested, 0.15% active | activity change, % (values are at about 110 or 230 µM) | L-lactate dehydrogenase A chain (Homo sapiens), P00338 | AID 1347041, 2019 | purified LDHA, NADH/diaphorase-resazurin fluorescence; stronger effect = lower value; in the data active = activity change below about -30%; inconclusive = mostly about -25% to -30%;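 note: plate controls were DMSO wells for no effect and wells without enzyme for full effect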
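LDH5 2 nM; NADH 0.06 mM, pyruvate 0.2 mM; 200 mM Tris pH 7.4, EDTA, Tween-20; 5 min RT. Detection: diaphorase 0.133 mg/mL + resazurin 37 µM, fluorescence ex540/em590 at 0 and 20 min; normalized to enzyme-free and DMSO wells.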
KCNH2 3.1 block: qHTS for Inhibitors of KCHN2 3.1: Mutant qHTS; 340,000 tested, 0.95% active; activity change, % (tested at about 1.8 µM); U2OS KCNH2 3.1, thallium flux FluxOr; stronger effect = lower value;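 active = maximum activity change below -70%; inconclusive = maximum activity change from -70% to -50%; inactive = maximum activity change above -50%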;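 note: thallium influx rate constant from kinetic fluorescence after stimulation buffer; % is set by controls: 0 for no effect and ±100 for the full control effect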
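Normalized rate constant (relative to positive and negative DMSO controls) derived from a 2 min kinetic fluorescence read after stimulation; U2OS cells expressing the 3.1 isoform via virus at 1.77 x 10^8 /mL.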
hERG WT inh: qHTS for Inhibitors of KCHN2 3.1: Wildtype qHTS | 340,000 tested, 0.37% active | U2OS, BacMam KCNH2, thallium flux FluxOr; stronger effect = lower value | activity change, % at 1.84 µM;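 active = maximum activity change below -70%; inconclusive = maximum activity change between -70% and -50%; inactive = maximum activity change above -50%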; note: % is set by controls: 0 for no effect and ±100 for the full control effect
Target sequence (Q12809 whole entry, looked up): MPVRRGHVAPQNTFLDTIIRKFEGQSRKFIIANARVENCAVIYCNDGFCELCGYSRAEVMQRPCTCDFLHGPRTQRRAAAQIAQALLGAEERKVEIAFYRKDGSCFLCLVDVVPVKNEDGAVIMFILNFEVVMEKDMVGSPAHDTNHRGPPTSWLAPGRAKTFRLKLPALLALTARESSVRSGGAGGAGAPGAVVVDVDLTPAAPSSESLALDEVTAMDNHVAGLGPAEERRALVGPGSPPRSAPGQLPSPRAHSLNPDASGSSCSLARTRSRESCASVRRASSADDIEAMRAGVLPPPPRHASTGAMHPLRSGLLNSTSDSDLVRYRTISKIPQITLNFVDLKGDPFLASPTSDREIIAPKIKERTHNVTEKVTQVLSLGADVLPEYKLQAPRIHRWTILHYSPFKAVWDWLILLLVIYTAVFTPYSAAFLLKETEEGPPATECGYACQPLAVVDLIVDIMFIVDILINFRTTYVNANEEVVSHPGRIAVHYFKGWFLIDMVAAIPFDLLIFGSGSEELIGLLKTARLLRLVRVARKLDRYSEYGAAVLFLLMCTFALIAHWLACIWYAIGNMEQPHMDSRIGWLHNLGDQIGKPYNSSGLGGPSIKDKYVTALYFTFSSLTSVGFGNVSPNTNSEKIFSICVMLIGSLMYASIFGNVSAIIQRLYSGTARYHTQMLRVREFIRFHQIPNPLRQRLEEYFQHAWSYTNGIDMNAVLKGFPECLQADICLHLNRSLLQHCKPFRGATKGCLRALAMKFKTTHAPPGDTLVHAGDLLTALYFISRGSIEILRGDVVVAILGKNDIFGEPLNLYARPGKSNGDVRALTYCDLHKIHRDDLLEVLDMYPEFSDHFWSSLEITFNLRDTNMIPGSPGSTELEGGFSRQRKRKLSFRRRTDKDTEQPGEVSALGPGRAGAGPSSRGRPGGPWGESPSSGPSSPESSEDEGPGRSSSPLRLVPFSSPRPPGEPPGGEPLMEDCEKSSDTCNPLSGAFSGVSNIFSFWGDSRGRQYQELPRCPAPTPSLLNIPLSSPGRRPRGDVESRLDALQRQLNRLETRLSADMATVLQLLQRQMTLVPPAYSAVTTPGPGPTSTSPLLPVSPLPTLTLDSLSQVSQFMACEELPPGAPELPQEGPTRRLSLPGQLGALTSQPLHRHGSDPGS
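U2OS cells transduced with wild-type KCNH2 virus are loaded with FluxOr dye for 45 min, and thallium flux is measured in kinetic reads before and after stimulation buffer. Rate constants are normalized to DMSO controls.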
ClpP mod: qHTS Assay for Activators of ClpP; ATP-dependent Clp protease proteolytic subunit (Bacillus subtilis (strain 168)), P80244; purified B. subtilis ClpP, FRET peptide cleavage, 20 min; Potency, µM (series often up to 57.5 µM), without a hit: at the top dose activity change, negative = active; 340,000 tested, 1.9% active; active = well fitted falling curve with a large enough effect; inconclusive = small, poorly fitted or top-dose-only effect; inactive = no such curve, though single readings can be large or run the other way; note: potency is the fitted concentration of half-maximal effect; the source files actives as falling curves though it sought activators and does not explain the sign; nearly all actives have a fitted effect of over 65% in size
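ClpP 10 microg/mL final, pH 8 Tris/KCl buffer with BSA, glycerol, Tween-20; compound pinned in; FRET-FV substrate; RT 20 min; Ex320/Em430; ΔFRET vs ADEP 5.8 microM, DMSO, no enzyme.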
BCR signal inh: qHTS Assay to Find Inhibitors of Chronic Active B-Cell Receptor Signaling; ABC-DLBCL IkBa-CBG/CBR reporter, luminescence ratio, 4 h; Potency, µM (titrated, usually from 46.1 µM), without a hit: at the highest dose activity change, negative = inhibition, usual class: inhibitors; 340,000 tested, 0.05% active; AID 493014, 2011; active = well fitted inhibition curve with a large enough effect in the signal ratio, with a control signal flat, not every such curve was filed as active; inconclusive = small, poorly fitted or top-dose-only effect, or effect the other way, or a change in a side signal; the % refers to the signal ratio;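 note: potency is the fitted concentration of half-maximal effect; plate controls were basal doxycycline-induced cells for no effect and cells given 10 µM MG132 for full effect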
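Concentration-response series (up to 46 uM) were applied to TMD8 dual-reporter cells for 4 h at 37C with doxycycline. Green/red ratio, after filter-overlap correction, defined %Activity; red signal alone was normalised to basal cells and zero luminescence.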
12-LOX inh: Primary qHTS assay for inhibitors of human arachidonate 12S-lipoxygenase (ALOX12): Round 2. Polyunsaturated fatty acid lipoxygenase ALOX12 (Homo sapiens), P18054. purified 12hLO, xylenol orange hydroperoxide absorbance. Potency, µM (highest dose often 108 µM), for inactives: at the highest dose activity change, negative = inhibition, usual class: inhibitors. 580,000 tested, 1.1% active. AID 1671190, 2021; active = well fitted inhibition curve with a large enough effect; inconclusive = small, poorly fitted or top-dose-only effect, or another doubt; inactive = no such curve, though single readings can be large or run the other way; note: potency is the fitted concentration of half-maximal effect; % is set by controls: 0 for no effect and ±100 for the full control effect
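Purified human 12hLO at 150 nM in 25 mM Hepes, 0.01% Triton X-100, pH 7.0, preincubated 15 min at room temperature with compound. Reaction started with 40 uM arachidonic acid, 30 min at room temperature. Hydroperoxide measured by Fe-xylenol orange, 573/405 nm absorbance ratio.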
The depositor's hits bear a star; u = inconclusive; x = not tested or not shown; [ ] = another dose, or the depositor's remark.

SMILES	LDHA block	KCNH2 3.1 block	hERG WT inh	ClpP mod	BCR signal inh	12-LOX inh
COc1ccccc1-n1cnnc1SCC(=O)NC(C)c1ccc(-c2ccccc2)cc1 (stereo not given)	3.4	x	x	x	x	1.58µM*
Cc1cccc(C(=O)NC(=S)NNC(=O)c2cccs2)c1	2.8	4.1	-1.9	-1.7%	u	u
Cc1cccc(CNS(=O)(=O)c2csc(C(N)=O)c2)c1	-3.3	-4.9	-3.1	-0.2%	-1.3%	3.5%
COc1ccc(NC(=O)N(C)C[C@@H]2Oc3cc(Br)ccc3S(=O)(=O)N([C@H](C)CO)C[C@H]2C)cc1	-35.2*	3.0	-4.4	-0.2%	x	6.9%
Cc1cccc(/C=C/c2nc3ccccc3c(=O)n2-c2ccc(C(=O)O)cc2)c1	-21.0	x	x	x	x	-1.0%
COc1ccc(-c2onc3ccc(Br)cc23)cc1OC	29.1	x	x	x	x	u
COc1ccc(C(=O)NCCCC2CCCC2)cc1OC1CCN(C(C)C)CC1	-1.2	-93.8*	45.2	1.8%	x	3.4%
CCCn1c(=O)c2c(C(=O)OCC)cc(-c3ccco3)nc2n(CCC)c1=O	-6.5	7.1	28.7	12.6µM*	9.2%	8.9%
CCOC(=O)N1CCN(C(=S)NC(=O)c2cccc(OC)c2)CC1	-3.4	18.0	4.6	-23.9%	-1.6%	u
Cc1cc(=O)n2[nH]c(C)c(-c3ccc(Cl)cc3)c2n1	-8.3	-2.6	-12.1	u	u	20.8%
COc1ccc(C(CC(=O)N2CCCC2)c2c(OC)cc(OC)c3c(-c4ccccc4)cc(=O)oc23)cc1 (stereo not given)	4.6	-8.3	-8.8	-1.7%	-17.8%	u
C=CCc1ccc(OCC(O)CN2CCC(Cc3ccccc3)CC2)c(OC)c1 (stereo not given)	-4.2	-86.4*	-31.1	-2.3%	-8.3%	u
COC(=O)c1cc2c(C)c(C)c3ccccn3c-2c1C(=O)OC	5.6	4.2	-2.5	1.8%	14.4%	0.0%
CCOc1ccc2ccccc2c1C1NC(=S)N(C)C(C)=C1C(=O)OC (stereo not given)	0.3	0.0	6.6	8.91µM*	10.5%	0.0%
CCOc1ccccc1Nc1nnc(SCc2nnc(-c3cc(OC)c(OC)c(OC)c3)o2)s1	-0.6	-14.8	4.0	31.6µM*	-0.5%	-9.8%
COc1ccc(C(=O)N(C)Cc2ccccn2)cc1OC1CCN(C(C)C)CC1	-2.3	5.4	4.0	28.2µM*	0.0%	54.1%
CCc1cccc(CC)c1NC(=O)CC(C#N)(C(C)=O)c1c(Cl)cccc1Cl (stereo not given)	-1.6	x	x	x	x	u
COc1ccc2c(c1)C(NC(C)=O)C(=O)N2C (stereo not given)	6.5	5.4	-0.2	-0.8%	1.3%	-18.0%
Nc1nc2c(s1)C(c1cc(Cl)ccc1F)CC(=O)N2 (stereo not given)	77.2	x	x	x	x	35.5µM*
CCN(CC)CCOC(=O)CCc1cccc2ccccc12	-21.4	-7.1	-10.6	0.5%	-6.1%	u
O=C(c1ccccc1)N1CCCC2(C1)C(=NC1CCCCC1)NC(=O)N2c1cc(F)cc(F)c1 (stereo not given)	x	x	x	x	x	0.2%[6.33 µM]
COc1ccccc1/C(C)=N/NC(=S)NCc1ccccc1	-1.3	-18.1	-1.6	x	u	39.8µM*
O=S(=O)(c1ccc(=S)[nH]c1)N1CCCCC1	-13.2	4.4	2.2	-3.0%	-0.6%	99.4%
O=C(NC(=S)N1CCCC1)c1ccc(Cl)cc1Cl	-2.0	5.3	-9.4	0.7%	-8.5%	0.0%
Cc1ccccc1S(=O)(=O)N1C(c2ccc(Cl)c(Cl)c2)CC=C(C(=O)O)C1c1cccc(Br)c1 (stereo not given)	-20.7	x	x	-1.8%	x	50.1µM*
SMILES	LDHA block	KCNH2 3.1 block	hERG WT inh	ClpP mod	BCR signal inh	12-LOX inh
Cc1ccc(Cn2nc(C)c(NC(=O)c3nn(C)cc3Cl)c2C)cc1	-4.9	0.0	-0.8	-4.1%	-17.1%	0.0%
CCN(CC)Cc1c(O)ccc2c(=O)c(-c3ccc4c(c3)OCCO4)coc12	-0.8	5.3	3.5	28.2µM*	u	-5.5%
CCN1C(=O)c2cccc3c(S(=O)(=O)N(C(=O)c4ccncc4)c4ccc(OC)cc4)ccc1c23	1.1	5.8	4.0	u	-10.6%	7.8%
Cn1c(=O)n(Cc2cccc(Cl)c2)c(=O)c2c1ncn2Cc1ccccc1	2.8	x	x	x	x	u
COc1ccc(C=C2C(=O)OC(C)(C)OC2=O)cc1OC	2.3	6.5	0.6	-1.2%	0.6%	-42.5%
CCn1cc(CN2CCN(C(=O)c3ccco3)CC2)ccc1=O	x	x	x	x	x	95.2%
COc1ccc2c(c1)c(CN1CCOCCNC(=O)CC1)cn2C(C)C	x	x	x	x	x	118.1%
O=C(CSc1ncnc2nc[nH]c12)Nc1ccc(Cl)cc1	0.5	x	x	x	x	-6.1%
COc1ccc(-c2nc3cccc(C)n3c2NCc2ccco2)cc1OC	-1.7	0.0	6.6	14.1µM*	16.1%	u
CC(=O)c1ccccc1OCCCN1CCCCC1	-14.9	-4.0	25.4	-6.6%	-0.7%	u
CN(C)c1ccc(-c2noc(C3CCN(S(=O)(=O)c4ccc(C(=O)O)cc4)CC3)n2)cc1	4.6	7.5	-2.7	-4.8%	x	-23.9%
O=c1cc(CN2CCN(C/C=C/c3ccccc3)CC2)c2cc(O)c(-c3ccccc3)cc2o1	2.2	u	-37.0	-2.4%	0.1%	2.6%
CC(Sc1ncc(C(F)(F)F)cc1Cl)C(=O)Nc1ccccc1F (stereo not given)	-16.9	x	x	x	x	4.1%
S=C(Nc1ccccc1)Nc1ccccn1	-5.4	11.4	-4.0	-4.6%	x	u
C=CCn1c(SCc2nc3ccccc3nc2C)nnc1-c1ccoc1C	3.2	6.8	-7.1	-6.4%	u	31.6µM*
CCC(C)NC(=O)CN1C(=O)NC2(CCc3ccccc3C2)C1=O (stereo not given)	-9.5	-77.0*	0.2	x	3.2%	10.4%
CCN(c1ccc(NC(=O)COC(=O)c2ccc3ccccc3n2)cc1)C(C)C	3.4	8.6	-8.9	3.3%	-4.5%	5.01µM*
O=C(NC1(O)C(=O)c2ccccc2C1=O)c1ccccc1	-0.3	-4.4	2.4	-0.7%	-8.8%	31.6µM*
